Structures can show the parent of a compound that is named as a salt.
What was measured:
Assay in all cases: Euclidean distance of Cell Painting phenotypic profile (signed KS, 77 features) to DMSO centroid (dimensionless distance); 5 or 10 uM (library dependent); higher = stronger phenotypic change vs DMSO (phenoactivity)
Details in all cases: 48 h
786-O = tested on: 786-O
Outline: (§1)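 Five cancer lines and a healthy fibroblast line received library compounds at 10 or 5 uM (library-dependent, 0.1% DMSO final) for 48 h. Stained cells were imaged confocally at 20X (9 fields/well). Harmony extracted 77 features, each scored as a signed Kolmogorov-Smirnov statistic against same-plate vehicle wells. Profiles were plate-position corrected, correlation-weighted and replicate-averaged at the top dose. Phenoactivity is the Euclidean distance from each profile to the median vehicle profile.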

A549 = tested on: A549
Outline: as §1

DU145 = tested on: DU145
Outline: as §1

FB = tested on: FB
Outline: as §1

HEPG2 = tested on: HEPG2
Outline: as §1

OVCAR4 = tested on: OVCAR4
Outline: as §1

Structure (SMILES)	Euclidean distance (786-O)	Euclidean distance (A549)	Euclidean distance (DU145)	Euclidean distance (FB)	Euclidean distance (HEPG2)	Euclidean distance (OVCAR4)
NCC(=O)CCC(=O)O [5-Aminolevulinic acid HCl]	1.2	0.994	1.81	1.12	1.61	2
COc1cc2ncnc(Nc3ccc(Cl)cc3F)c2cc1OC	1.46	1.74	1.56	1.26	1.51	1.01
O=S1(=O)CCN(CN2CCS(=O)(=O)NC2)CN1 [Taurolidine]	1.32	0.797	0.913	1.04	0.654	1.46
C[N+](C)(C)NCCC(=O)[O-] [Mildronate]	1.41	1.05	1.05	1.1	0.54	0.82
Cc1onc(-c2ccccc2)c1-c1ccc(S(N)(=O)=O)cc1 [Valdecoxib]	1.12	1.19	0.983	1.21	0.509	1.58
CC[C@H]1OC(=O)[C@H](C)[C@@H](O[C@H]2C[C@@](C)(OC)[C@@H](O)[C@H](C)O2)[C@H](C)[C@@H](O[C@@H]2O[C@H](C)C[C@H](N(C)C)[C@H]2O)[C@](C)(O)C[C@@H](C)/C(=N\OCOCCOC)[C@H](C)[C@@H](O)[C@]1(C)O [Roxithromycin]	1.03	0.649	0.699	1.1	0.654	1.42
C=CCc1ccc(O)c(-c2ccc(O)c(CC=C)c2)c1 [Honokiol]	0.998	0.732	1.22	1.46	1.39	1.18
CC(=O)CC/C=C(\C)CC/C=C(\C)CC/C=C(\C)CCC=C(C)C [Teprenone]	1.06	0.693	0.749	1.12	1.1	1.23
CNNCc1ccc(C(=O)NC(C)C)cc1 [Procarbazine HCl]	1.36	0.988	1.23	1.25	0.885	0.933
Cc1c(-c2ccc(O)cc2)n(Cc2ccc(OCCN3CCCCCC3)cc2)c2ccc(O)cc12 [Bazedoxifene Acetate]	4.76	4.78	3.21	4.56	4.37	3.76
CCN(CC)CCOC(=O)c1ccc(N)cc1 [Procaine]	0.916	0.935	0.941	1.08	1.37	0.75
O=C(O)c1cc(=O)c2c(OCC(O)COc3cccc4oc(C(=O)O)cc(=O)c34)cccc2o1 [Disodium Cromoglycate]	0.952	0.486	1.78	1.02	0.769	1.05
CC1(C)CCC2=C(O1)c1ccccc1C(=O)C2=O [Beta-Lapachone]	3.88	5.17	7.8	4.08	4.33	5.57
Oc1cccc(-c2nc(N3CCOCC3)c3oc4ncccc4c3n2)c1	1.25	3.67	1.5	2.89	0.936	2.62
CC(=O)SCC(Cc1ccccc1)C(=O)NCC(=O)OCc1ccccc1 (configuration not stated) [Racecadotril]	1.61	0.894	0.905	1.14	0.452	1.68
C[C@]12CCC(=O)C=C1CC[C@@H]1[C@@H]2C(=O)C[C@@]2(C)[C@H]1CC[C@]2(O)C(=O)CO [Cortisone]	1.73	0.941	1.11	1.27	0.411	1
COc1cccc2cc(-c3nc([C@H]4CC[C@H](C(=O)O)CC4)n4ncnc(N)c34)[nH]c12	2.33	2.18	1.44	3.76	2.92	3.56
NC(=O)c1ccc(OCCCN2CC3CCCC3C2)cc1 (configuration not stated)	1.32	1.16	1.39	1.36	0.495	1.23
O=C(Nc1cnn2ccc(N3CCC[C@@H]3c3cc(F)ccc3F)nc12)N1CC[C@H](O)C1 [Larotrectinib (LOXO-101) sulfate]	0.597	0.899	1.05	0.634	0.551	1.27
O=C(O)CCCc1cc2cc(Cl)ccc2n1S(=O)(=O)c1ccc2ncsc2c1 [Lanifibranor(IVA-337)]	0.7	0.787	0.862	0.874	0.544	1.53
CN1CCC(OC(c2ccccc2)c2ccccc2)CC1 [Diphenylpyraline hydrochloride]	0.93	0.611	2.19	1.17	0.532	0.876
C[C@H](Cc1cc2c(c(C(N)=O)c1)N(CCCO)CC2)NCCOc1ccccc1OCC(F)(F)F [Silodosin]	2.28	1.27	1.57	2.6	2.41	1.57
CC(C)OC(=O)CCC/C=C\C[C@@H]1[C@@H](/C=C/[C@@H](O)COc2cccc(C(F)(F)F)c2)[C@H](O)C[C@@H]1O [Travoprost]	0.945	0.886	0.732	1.11	1.07	1.25
CC1(N)CCN(c2cccnc2NC(=O)c2nc(-c3ncccc3C(F)(F)F)cnc2N)CC1	2.98	2.64	3.38	2.85	3.49	2.63

Structure (SMILES)	Euclidean distance (786-O)	Euclidean distance (A549)	Euclidean distance (DU145)	Euclidean distance (FB)	Euclidean distance (HEPG2)	Euclidean distance (OVCAR4)
COc1cc(/C=C/C(=O)O)ccc1O [Sodium ferulate]	1.56	1.15	1.14	1.08	1.11	1.46
COc1cccc(-c2c(C)n(Cc3c(F)cccc3C(F)(F)F)c(=O)n(C[C@H](NCCCC(=O)O)c3ccccc3)c2=O)c1F [Elagolix Sodium]	0.686	1.22	1.02	0.826	0.728	1.23
CNC[C@H](O)c1ccc(O)c(O)c1 [Epinephrine bitartrate]	0.553	0.655	0.818	0.827	0.637	0.577
CC[C@H](C)[C@H](NC(=O)[C@H](Cc1ccc(O)cc1)NC(=O)[C@@H](NC(=O)[C@H](CCCN=C(N)N)NC(=O)[C@@H](N)CC(=O)O)C(C)C)C(=O)N[C@@H](Cc1cnc[nH]1)C(=O)N1CCC[C@H]1C(=O)N[C@@H](Cc1ccccc1)C(=O)O [Angiotensin II human Acetate]	1.66	0.986	0.817	1.24	0.532	0.985
C#C[C@]1(O)CC[C@H]2[C@@H]3CCc4cc(O)ccc4[C@H]3CC[C@@]21C [Ethinyl Estradiol]	1.42	0.969	1.83	1.09	0.768	1.82
Cc1cccc(C)c1OCC(C)N (configuration not stated) [Mexiletine HCl]	0.988	0.742	0.639	1.07	0.966	0.836
CO/N=C(\C(=O)N[C@@H]1C(=O)N2C(C(=O)O)=C(COC(N)=O)CS[C@H]12)c1ccco1 [Cefuroxime sodium]	0.996	0.519	0.747	0.81	1.48	1.04
C=C[C@@]1(C)CC(=O)[C@]2(O)[C@@]3(C)[C@@H](O)CCC(C)(C)[C@@H]3[C@H](O)[C@H](OC(C)=O)[C@@]2(C)O1 [Forskolin]	1.79	1.04	1.39	1.18	1.34	1.23
CO/N=C(\C(=O)N[C@@H]1C(=O)N2C(C(=O)O)=C(COC(C)=O)CS[C@H]12)c1csc(N)n1 [Cefotaxime]	1.26	0.798	0.573	0.69	0.777	0.905
C#C[C@]1(O)CC[C@H]2[C@@H]3CCC4=Cc5oncc5C[C@]4(C)[C@H]3CC[C@@]21C [Danazol]	1.02	1.02	1.43	0.594	1.3	1.02
CCCCOc1cc(C(=O)NCCN(CC)CC)c2ccccc2n1 [Dibucaine HCl]	1.45	1.68	1.23	1.07	1.52	1.07
CC(C)NCC(O)c1ccc(O)c(O)c1 (configuration not stated) [Isoproterenol sulfate dihydrate]	1.03	0.632	2.58	1.23	0.763	0.894
Cc1cn([C@H]2C[C@H](N=[N+]=[N-])[C@@H](CO)O2)c(=O)[nH]c1=O [Zidovudine]	1.52	0.708	1.19	1.2	1.54	0.957
COc1cc(NC(=O)c2ccc(-c3ccc(Cl)cc3)o2)cc(OC)c1	0.91	1.46	1.23	0.788	1.04	1.48
Cn1cc(-c2ccc3nnc(Sc4ccc5ncccc5c4)n3n2)cn1	1.56	2.02	1.64	0.87	0.766	0.987
CCOC(=O)CC(=O)N1CCSC1COc1ccccc1OC (configuration not stated) [Moguisteine]	1.45	0.946	1.1	0.84	1.08	1.01
CC(C)c1nc(N(C)S(C)(=O)=O)nc(-c2ccc(F)cc2)c1/C=C/[C@@H](O)C[C@@H](O)CC(=O)O [Rosuvastatin Calcium]	0.535	0.682	2.17	1.71	1.03	0.889
Cc1cnc(NC(=O)C2=C(O)c3ccccc3S(=O)(=O)N2C)s1 [Meloxicam]	0.664	0.746	2.37	0.881	1.84	0.784
COc1cccc2c1C(=O)c1c(O)c3c(c(O)c1C2=O)C[C@@](O)(C(=O)CO)C[C@@H]3O[C@H]1C[C@H](N)[C@H](O)[C@H](C)O1 [Doxorubicin (Adriamycin)]	4.79	5.36	4.79	5.17	4.55	5
O=C(Cc1ccc(-c2ccc(OCCN3CCOCC3)cc2)cn1)NCc1ccccc1	3.21	3.15	4.51	2.74	3.85	2.99
CCS(=O)(=O)c1cccc(-c2cc(C(=O)NC3CCN(C)CC3)c(C)c3[nH]c4ncc(C)cc4c23)c1	3.1	3.9	2.89	3.63	2.3	2.17
Cc1cnc(NC(=O)Nc2cc(Br)c(C)cc2OC[C@@H]2CNCCO2)cn1	2.52	1.52	1.04	1.52	2.15	3.62
CN(C)C(=O)Nc1cccc(-c2ccc(N(C)C)cc2)c1 [Atglistatin]	1.31	1.47	1.1	0.894	0.548	1.33

— the supplement of paper PMC10127200
